From the supplement of paper PMC3334620
The full ranking holds about 33,000 sequences; the median of “E-score (-0.5 to 0.5)” is about -0.0034, and the highest 2% start at about 0.25. Many of the other results were omitted from the sample, so the highest values are more common in it than they were.

target: T1, Yap3 (UniProt P38749); assay: PBM E-score (8-mer binding enrichment) (E-score (-0.5 to 0.5)); higher = stronger / more preferred TF binding; details: protein concentration: 100 nM; construct: GST-full length
T1 sequence: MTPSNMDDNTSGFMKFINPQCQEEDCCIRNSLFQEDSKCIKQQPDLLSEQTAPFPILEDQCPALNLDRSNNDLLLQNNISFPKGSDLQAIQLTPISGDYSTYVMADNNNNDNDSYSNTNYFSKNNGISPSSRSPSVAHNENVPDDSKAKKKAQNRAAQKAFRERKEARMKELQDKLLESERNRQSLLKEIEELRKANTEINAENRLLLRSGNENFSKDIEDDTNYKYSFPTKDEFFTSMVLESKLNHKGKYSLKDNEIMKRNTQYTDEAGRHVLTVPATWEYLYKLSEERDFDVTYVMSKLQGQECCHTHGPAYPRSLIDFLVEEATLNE
Procedure, shortened: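 Each ungapped eight-base word and its reverse complement, pooled, received an E-score from the Universal PBM Analysis Suite. Underlying scans, normalised with masliner, recorded fluorescent anti-GST bound to GST-tagged yeast transcription factors. These were applied at about 100-200 nM to universal all-10-mer Agilent arrays double-stranded by primer extension.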

Sequence	PBM E-score
CAGCTGCC	-0.0739
ACGTAAAA	0.198
CAAAGTGA	0.0818
GTATTTGA	0.137
GAGACGGC	-0.138
CTACTAGC	0.097
GTCAGTTA	0.113
ACGGTAGA	-0.0586
CAGAAGCA	0.137
TAGAGCTA	-0.0728
CTCATTCC	0.139
ACGCACCC	-0.243
AGGCTAGG	-0.199
ACAAGGGG	-0.193
AGAAATTC	0.0349
GGATTGGA	0.19
AAAGTACC	0.176
ACATATTG	0.11
GCCAAGTA	-0.0708
ACTACTAA	0.0558
GCAATTAA	0.112
ACCACAGT	0.143
AATAGTAA	0.258
AAATATGT	0.286
CAAAACTA	0.223
AGTCATGG	0.0946

Sequence	PBM E-score
CCTCGCTC	0.0543
CCTCAGGC	-0.249
TATTGACA	0.0463
ATAAATTA	0.365
ATTATTAG	0.259
ACAAAACA	0.202
AAAATAAA	0.204
AGGTTCTG	-0.122
AACAATTA	0.323
ATGAGAAA	0.181
AATGATTA	0.325
AGAATAAG	0.11
ACAAAATA	0.175
AATCCTCT	-0.127
ACCCTGTA	0.00489
ACTCTAGA	0.0228
ACACTGAT	0.0678
AAATATGC	0.00442
GCTCTGTA	-0.055
CACGTAAA	-0.0521
ATATGATA	0.264
ATACATAG	0.112
AATTACGA	0.33
AGTAGATA	0.273
CAGGTGGG	-0.0568
TCCATTAA	0.0027

Sequence	PBM E-score
ACCTCTCT	-0.175
GATTACTA	0.225
GAAATTCC	0.0452
ATACAGGG	0.14
TAATTATA	0.285
ACAAAGTG	0.0611
GAAAACAA	0.199
GGACTGTA	-0.0642
GAATAATC	0.217
ATAGAAAA	0.217
ATGTTGCA	0.0661
GAGCGACA	0.0223
CTGATTAA	0.203
CTTCGTTC	0.0138
ACCTAATA	0.274
GTATCATA	0.276
AACAACAA	0.259
GACATGTA	0.162
AAGTACTT	-0.202
ATAAGCAA	0.137
ATCCTATA	0.26
AGTATTAG	0.327
TTCTGAAA	0.145
AAGCACTT	-0.0376
CCCAGTTC	-0.0993
GTTTTAAA	0.235

Sequence	PBM E-score
CGCTACTA	0.264
GGCAGTCA	-0.11
GTAATACA	0.273
ATAAAATA	0.298
GATTAAAA	0.192
ATGGTTAA	0.0266
AAGTCCGC	-0.104
ATTAATCA	0.287
ACTTATGC	0.0843
AATTAAGA	0.154
AGACCTGG	-0.0312
ATCACTCG	0.0758
GTATAAAC	0.206
CAATAGAC	0.111
GTTAGTAA	0.217
ATTACGTG	0.397
GCGCGTAA	0.23
ACTACTAT	0.255
AAAAATAC	0.14
ATATTTTA	0.273
CATTGAAC	0.07
AATTGTTG	0.0159
CGGGGTAC	-0.251
ACAACAGC	0.0808
